Experimental data published in PubChem BioAssay (NCI).
Compounds without any hit were thinned out: in the full panel of roughly 83,000, 20% have a hit.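 Growth was measured after 48 h exposure to one concentration of compound in 96-well plates. Values under 10 count as active.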 Active and inactive are the calls of the source.

How the values were obtained:
Experiment in all cases: NCI-60 one-dose screen, 48 h (100 = growth as untreated, 0 = no growth, -100 = all killed)
Conditions in all cases: 10 µM unless noted
[1] = system: NCI-H23 lung
[2] = system: NCI-H322M lung
[3] = system: HOP-62 NSCLC
[4] = system: NCI-H460 lung
[5] = system: HOP-92 NSCLC
[6] = system: NCI-H522 lung
[7] = system: A549/ATCC NSCLC
[8] = system: 786-0 renal
[9] = system: COLO 205 colon
[10] = system: DU-145 prostate
[11] = system: K-562 leukemia
[12] = system: MALME-3M melanoma
[13] = system: MDA-MB-231 breast
[14] = system: RXF 393 renal
[15] = system: SF-268 CNS
[16] = system: SF-295 CNS
[17] = system: SF-539 CNS
[18] = system: UACC-257 melanoma
[19] = system: M14 melanoma
[20] = system: HCT-15 colon

Measured: growth

Nc1ccc(-c2ccc(-c3ccccc3N)c3[nH]c4ccccc4c23)cc1
inactive: [1] 28.4% | [2] 41.4% | [3] 42.1% | [4] 16.1% | [5] 36.9% | [6] 46.4% | [7] 30.4% | [8] 46% | [9] 13.2% | [10] 10.2% | [11] 13.4% | [12] 36.8% | [13] 36.2% | [14] 24.5% | [15] 39.5% | [16] 22.2% | [17] 28% | [18] 33.2% | [20] 19.5%
active: [19] 6.58%

COc1c(B(O)O)cccc1-c1nc2ccc3n[nH]c(F)c3c2c2c1CCCC2
inactive: [1] 92.9% | [2] 92.6% | [3] 66.3% | [4] 47.2% | [5] 78.6% | [6] 59.4% | [7] 66% | [8] 69.5% | [9] 93.2% | [10] 77.7% | [11] 92.9% | [12] 119% | [13] 28.9% | [14] 24.1% | [15] 50.5% | [16] 80% | [17] 25.1% | [18] 121% | [19] 104% | [20] 85.3%

CCN1C(=O)N(CC)C2C1NN=c1s/c(=C3\C(=O)N(C(C)C)c4ccccc43)c(=O)n12 (stereo not given)
active: [4] 5.6% | [6] -3.38% | [9] -16% | [10] 3.71% | [11] 7.46% | [16] 5.01% | [17] -13.2%
inactive: [1] 28.8% | [2] 52.6% | [3] 38.7% | [5] 54% | [7] 16.5% | [8] 30.6% | [12] 64.6% | [13] 11.3% | [14] 35.5% | [15] 25.2% | [18] 57.1% | [19] 18.9% | [20] 12.4%

CC1=C(C(=O)OCC2CCN(C(=O)OC(C)(C)C)CC2)[C@H](c2cccc(Br)c2)C2=C(CC(C)(C)CC2=O)N1
inactive: [1] 48.4% | [2] 57.2% | [3] 55.7% | [5] 61.7% | [6] 19.8% | [7] 17.3% | [8] 44.1% | [9] 27.4% | [10] 38.3% | [11] 15.8% | [12] 26.1% | [13] 46% | [14] 66.3% | [15] 33.1% | [16] 39.9% | [17] 41.2% | [18] 29.1% | [19] 29.8% | [20] 21%
active: [4] 8.59%

Cn1nc(C(C)(C)C)cc1NC(=O)Cc1ccc(/C=C2\C(=O)Nc3ccccc32)cc1
inactive: [1] 41.1% | [2] 84.8% | [3] 74.3% | [4] 67.8% | [5] 59.5% | [6] 45% | [7] 57.6% | [8] 72.1% | [9] 80.2% | [10] 56.6% | [11] 22.3% | [12] 58% | [13] 66.4% | [14] 70.9% | [15] 63.1% | [16] 51.7% | [17] 54.9% | [18] 41.4% | [19] 56.5% | [20] 48.4%

CN1C(=O)N(C)C2Nn3c(s/c(=C\c4ccc(Cl)cc4Cl)c3=O)=NC21 (stereo not given)
inactive: [1] 61.8% | [2] 78.7% | [3] 73.2% | [4] 30.8% | [5] 89.5% | [6] 55.3% | [7] 51.4% | [8] 68.5% | [9] 22% | [10] 30.3% | [11] 19.5% | [12] 72.5% | [13] 55.9% | [14] 39.7% | [15] 61.1% | [16] 32.4% | [17] 36% | [18] 84.5% | [19] 21% | [20] 43.8%

CN1CCN(Cc2ccc(NC(=O)c3cncc(C#Cc4nc(N)nc5[nH]ncc45)c3)cc2C(F)(F)F)CC1
inactive: [1] 102% | [2] 114% | [3] 122% | [4] 112% | [5] 77.8% | [7] 103% | [8] 111% | [9] 21.6% | [10] 74.7% | [12] 68.6% | [13] 100% | [14] 79.2% | [15] 102% | [16] 108% | [17] 104% | [18] 83.1% | [19] 89.4% | [20] 97.8%
active: [6] -37.1% | [11] 4.75%

c1ccc2cc3c(Nc4ccc(N5CCOCC5)cc4)ccnc3cc2c1
inactive: [1] 95% | [2] 111% | [3] 100% | [4] 86.5% | [5] 104% | [6] 97.5% | [7] 85% | [8] 91.6% | [9] 106% | [10] 97.2% | [11] 72.7% | [12] 98.1% | [13] 91.3% | [14] 92% | [15] 87.6% | [16] 98% | [17] 92.4% | [18] 108% | [19] 99.9% | [20] 91.1%

CCN(CC)CCNC(=O)C(Cl)=C1C(Cl)=C(Cl)C(Cl)=C1Cl
inactive: [1] 55.9% | [2] 81.7% | [3] 75.5% | [4] 19.3% | [5] 53.8% | [7] 46.6% | [8] 90.1% | [9] 54.5% | [10] 48.4% | [11] 24.2% | [12] 58% | [13] 50.1% | [14] 66.9% | [15] 52% | [16] 71.7% | [17] 60.1% | [18] 44.3% | [19] 38.7% | [20] 50.5%
active: [6] -14.7%

COc1ccc(S(=O)(=O)N(Cc2ccc3c(n2)C=CC(C)(C)O3)C2CCC2)cc1OC
active: [1] -14.5% | [2] -20.1% | [3] 1.37% | [4] 1.79% | [5] -19.6% | [6] -27.7% | [7] -2.9% | [8] -26.5% | [9] 0.159% | [10] -8.1% | [11] 7.07% | [12] -36.9% | [13] 3.21% | [14] -20.2% | [15] -9.29% | [16] -43.3% | [17] 0.455% | [18] -13.9% | [19] -59.1%
inactive: [20] 13.5%

NCCOc1ncccc1/C=C1\c2ccccc2-c2ccc([N+](=O)[O-])cc21
active: [1] -68.1% | [2] -23.4% | [3] -60.1% | [4] -46.1% | [5] -39.5% | [6] -20% | [7] -58.6% | [8] -85.8% | [9] -50.5% | [10] -34.4% | [11] 2.88% | [12] -80.4% | [13] -42.3% | [14] -88.6% | [15] -12.9% | [16] -36.6% | [17] -83% | [18] 5.4% | [19] -63.3% | [20] -26.4%

COc1cccc(-c2nn(C)c3sc(C(=O)NCCN4CCN(c5ccccc5F)CC4)cc23)c1
active: [9] -78.4% | [11] -35.5% | [12] -87% | [16] -55.6% | [18] -67.3% | [19] -90.1%
inactive: [1] 91.2% | [2] 87.3% | [3] 81.4% | [4] 57.6% | [5] 14.9% | [6] 60.9% | [7] 74.7% | [8] 57.6% | [10] 89.4% | [13] 30.8% | [14] 41.3% | [15] 76.9% | [17] 56.4% | [20] 29.3%

CCC1=C[C@@H]2CN(C1)Cc1c([nH]c3ccccc13)[C@@](C(=O)OC)(c1cc3c(cc1OC)N(C)[C@H]1[C@@](O)(C(=O)OC)[C@H](OC(C)=O)[C@]4(CC)[C@@H]5C[C@@H]5CN5CC[C@]31[C@@H]54)C2
active: [1] 5.89% | [4] 0.48% | [6] -14.5% | [9] -86% | [10] -17.9% | [11] -10% | [12] -63.9% | [13] -45.4% | [15] 8.9% | [17] -17.5% | [19] -22.3%
inactive: [2] 49.3% | [3] 17.4% | [5] 21.2% | [7] 13.9% | [8] 11.2% | [14] 29.5% | [16] 20.1% | [18] 32.8% | [20] 13.4%

Cc1nc2ccccc2c(/C=C/c2ccccc2)c1C(=O)/C=C/c1ccc(Cl)cc1
inactive: [1] 34.8% | [2] 50% | [3] 11.7% | [5] 46.9% | [7] 25.3% | [9] 31.3% | [12] 40.8% | [15] 44.6% | [16] 29% | [17] 26.6% | [18] 29.9% | [19] 17.1%
active: [4] -37.6% | [6] -18.9% | [8] 2.52% | [10] 4.72% | [11] 5.19% | [13] 8.28% | [14] -28.2% | [20] -13.2%

O=C(Nc1ccc(N2CCNCC2)cn1)c1[nH]ncc1Nc1ncnc2sc3c(c12)CCC3
active: [4] -59.2% | [7] -51.7% | [8] -85.5% | [10] -52.1% | [11] -65.2% | [12] -47.7% | [13] -48.9% | [17] -51% | [19] -60.7% | [20] -85.6%
inactive: [1] 10.7% | [2] 63.8% | [3] 76.2% | [5] 37.9% | [6] 35.9% | [9] 22.8% | [14] 18.6% | [15] 37.8% | [16] 104% | [18] 67.8%
